According to PubChem BioAssay (NCATS):
Results filed as inconclusive are left out. A call without a number means that no potency is given here. The source made the active and inactive calls. Unless noted, calls follow the shape of the dose curve; as a rule, active = well fitted curve in the direction sought with a large enough effect; inconclusive = small, poorly fitted or top-dose-only effect, or another doubt; inactive = no such curve, though single readings can be large; an effect the other way counts as inactive or inconclusive.

Key:
[1] = target: Cytochrome P450 2D6 (Homo sapiens) (UniProt P10635); assay: qHTS Assay for Inhibitors and Substrates of Cytochrome P450 2D6 (AID 891); conditions: recombinant CYP2D6, luciferin-ME EGE luminescence; series mostly up to 57.1 µM;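 also: luciferin methyl ether substrate demethylated by CYP2D6 with NADPH regeneration; nearly all actives have a fitted effect of over 60% in size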
Summary of the method: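 Human CYP2D6 (5 nM) with 30 uM Luciferin-ME EGE (at Km) in 100 mM KPO4, compound preincubated 10 min, then NADPH regeneration system for 60 min at room temperature. Luciferin read by luminescence; normalized to 1.43 uM quinidine.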

[2] = Confirmatory qHTS for activators (rescue) of SARS-CoV-2 Cytopathic Effect (CPE) (AID 1508606; calls by dose curve; also: potency is read from the fitted curve at half-maximal effect; nearly all actives have a fitted effect of over 70% in size); conditions: Vero E6 SARS-CoV-2 CPE rescue, viability luminescence; series mostly up to 20 µM
[3] = target: Nuclear receptor subfamily 1 group I member 3 (Homo sapiens) (UniProt Q14994); assay: Primary qHTS for antagonist of constitutive androstane receptor (CAR) against the NCATS DSHEA and TCM libraries (AID 1794836); conditions: CAR reporter cell assay, antagonist mode, luciferase; series mostly up to 40 µM;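 also: HepG2 cells stably expressing hCAR with CYP2B6 luciferase reporter stimulated by CITCO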
Summary of the method: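 Antagonist mode: CAR reporter luminescence (ONE-Glo) in HepG2-CYP2B6-hCAR cells stimulated with 48 uM CITCO (final) over 24 h at 37 C, compounds titrated; viability read first by CellTiter-Fluor fluorescence.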

[4] = target: Cytochrome P450 2C9 (Homo sapiens) (UniProt P11712); assay: qHTS for inhibitors of CYP2C9 against the NCATS DSHEA and TCM libraries (AID 1919973); conditions: recombinant CYP2C9 enzyme activity, luminescence; series mostly up to 34.1 µM;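 also: luminogenic pro-luciferin CYP2C9 substrate turned into luciferin with NADPH regeneration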
Summary of the method: (§1)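 Luminescent P450-Glo format: compounds preincubated 15 min with enzyme and luciferin substrate, reaction run 30-45 min after NADPH regeneration solution. Intraplate controls: ketoconazole for CYP3A4 and CYP2C19, sulfaphenazole for CYP2C9.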

[5] = target: Cytochrome P450 2C19 (Homo sapiens) (UniProt P33261); assay: qHTS for inhibitors of CYP2C19 against the NCATS DSHEA and TCM libraries (AID 1919974); conditions: CYP2C19 enzyme inhibition, luminescence qHTS; series mostly up to 34.1 µM;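 also: luminescence from luciferin released by CYP2C19 oxidation of a pro-luciferin substrate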
Summary of the method: as §1

[6] = Dual reporter qHTS for agonist of Pregnane X Receptor (hPXR) against the NCATS DSHEA and TCM libraries: Fluorescence readout (AID 1920058); conditions: PXR dual reporter cells; series mostly up to 40 µM
Summary of the method: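 hPXR-Luc HepG2 cells, 2000/well in charcoal-stripped serum, attached 5 h, dosed for ~24 h at 37 °C. Fluorescence read is CellTiter-Fluor viability (Ex/Em 405/540 nm); rifampicin positive, tetraoctyl ammonium bromide (92 µM) cytotoxicity controls.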

[7] = target: Nuclear receptor subfamily 1 group I member 2 (Homo sapiens) (UniProt O75469); assay: Dual reporter qHTS for agonist of Pregnane X Receptor (hPXR) against the NCATS DSHEA and TCM libraries: Luminescence readout (AID 1920059); conditions: hPXR dual reporter cells, luciferase luminescence agonist; series mostly up to 40 µM
Summary of the method: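 Luminescent PXR reporter read (ONE-Glo) after a CellTiter-Fluor viability read, following 24 h, 37C treatment of HepG2 cells stably carrying hPXR-Luc.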

[8] = target: Lysosomal acid glucosylceramidase (Homo sapiens) (UniProt P04062); assay: Glucocerebrosidase-p2 (AID 348; in the data active = potency below about 10 µM; also: potency is read from the fitted curve at half-maximal effect); conditions: purified GBA, blue fluorogenic substrate, 40 min
Summary of the method: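 Compounds titrated from 0.6 nM upwards against 0.2 nM enzyme in pH 5.9 citric acid/KH2PO4, taurocholate, tween-20; blue fluorogenic substrate 80 uM, 40 min room temperature, stopped and read Ex 365/Em 440 for AC50.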

[9] = Cell Proliferation Assay against the TMD8 Cell Line (AID 651645); conditions: TMD8 DLBCL cell line proliferation/viability; at 46.1 µM (top of the series);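 also: cells exposed to compound for 48 h before reading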
Summary of the method: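 Luminescent ATP read-out (CellTiter-Glo, 15 min RT) after 48 h compound exposure of log-growing TMD8 cells at 37C; percent activity scaled between DMSO as 100% and 9.2 uM bortezomib final as 0%.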

[10] = Cell Proliferation Assay against the HBL1 Cell Line (AID 651646); conditions: HBL1 DLBCL cells; at 46.1 µM (top of the series);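 also: cells exposed to compound for 48 h before reading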
Summary of the method: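 Luminescent ATP read-out (CellTiter-Glo) after 48 h compound exposure of HBL1 cells at 37 °C; percent activity was scaled between DMSO as 100% and 9.2 uM bortezomib (final) as 0%.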

[11] = Cell Proliferation Assay against the TMD8 Cell Line (Caspase readout at 8 hrs) (AID 651713); conditions: TMD8 lymphoma cells, caspase activation luminescence; also: potency is read from the fitted curve at half-maximal effect
Summary of the method: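 TMD8 cells in RPMI plus 5% FBS were treated with compound for 8 h at 37C. Caspase 3/7 activation was read by Caspase-Glo luminescence. Percent activity was scaled from DMSO (0%) to 9.2 uM bortezomib final (100%).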

[12] = target: Tyrosine-protein kinase Yes (Homo sapiens) (UniProt P07947); assay: qHTS for small molecule inhibitors of Yes1 kinase: Primary Screen (AID 686947); conditions: Yes1 kinase biochemical qHTS inhibition; series mostly up to 76.9 µM; also: nearly all actives have a fitted effect of over 60% in size
Summary of the method: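 Yes1 (4 nM) preincubated 20 min with compound, then 60 min room-temperature reaction with 0.1 mM ATP and 0.3 mg/mL poly(E4Y) in pH 7.5 Tris, 10 mM MgCl2. ADP measured by ADP-Glo luminescence, normalised to enzyme/no-enzyme controls.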

[13] = target: Calcium and integrin-binding protein 1 (Homo sapiens) (UniProt Q99828); assay: Confirmatory qHTS for Identification of Calcium Integrin Binding Protein 1 (CIB1) Competitor (AID 1508617); conditions: CIB1 binding competition assay, biochemical qHTS; also: potency is read from the fitted curve at half-maximal effect; nearly all actives have a fitted effect of over 65% in size
Summary of the method: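 Compounds at up to 114 uM final met 1 uM GST-tagged CIB1 for 15 min at room temperature (HEPES pH 7.4, 5 mM CaCl2). FITC-labelled alphaIIb peptide, 100 nM, added; polarization read after 15 min more.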

[14] = Inducers of the Endoplasmic Reticulum Stress Response (ERSR) in human glioma: Validation (AID 504836); conditions: human glioma cells, ER stress response reporter; series mostly up to 38.3 µM
Summary of the method: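 ERSR induction read as luciferase luminescence (Bright-Glo, 10 min at room temperature) in stably transfected human U87-MG glioma cells exposed to compounds for 16 h, using GRP78 as sensor.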

[15] = qHTS for Inhibitors of ATXN expression: Validation of Cytotoxic Assay (AID 588349); conditions: cytotoxicity counter-screen for ATXN expression inhibitors, cell viability; series mostly up to 57.1 µM
Summary of the method: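 HEK293 cells treated with titrated compound for 72 hr at 37 degrees C; viability read as intracellular ATP by CellTiter Glo luminescence.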

[16] = qHTS for Inhibitors of ATXN expression: Validation (AID 588378); conditions: cell-based ATXN2 expression reporter assay, luminescence; series mostly up to 57.1 µM; also: nearly all actives have a fitted effect of over 75% in size
Summary of the method: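 Cells: HEK293-ATXN2-FFLuc, phenol-red free DMEM, 2 h attachment. Compound pin-transfer, 24 h, 37 degrees C, 5% CO2. CellTiter-Fluor 30 min, Ex405/Em525; Bright-Glo 5 min, luminescence 2 s exposure.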

[17] = target: Glucagon-like peptide 1 receptor (Homo sapiens) (UniProt P43220); assay: qHTS of GLP-1 Receptor Agonists: LOPAC Validation (AID 624148); conditions: GLP-1R agonist cell assay; series mostly up to 46.1 µM;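 also: luminescence from a luciferase reporter switched on by cAMP; higher luminescence signal means agonism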
Summary of the method: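 Agonism scored as increased luciferase luminescence driven by cAMP in HEK293 clones carrying GLP-1R. Cells settled 12 hours, received compound for 4-6 hr at 37 deg C, 5% CO2, and were read after 12 min detection reagent at RT.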

[18] = qHTS of Nrf2 Activators: LOPAC Validation (AID 624149); conditions: Nrf2/ARE reporter cell assay; series mostly up to 46.1 µM
Summary of the method: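 AREc32_Fluc cells, 1000/well in OPTI-MEM with 5% FBS, grown overnight, then exposed to compounds for 24 hr at 37 deg C, 5% CO2. ARE-driven firefly luciferase read by Steady-Glo luminescence after 30 min at RT.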

[19] = HTS Assay for Allosteric Antagonists of the Human D2 Dopamine Receptor: Hit Validation in HTRF (AID 624455); conditions: Cells stably expressing D1 dopamine receptor, inhibition mode; series mostly up to 46.1 µM;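 also: stable D1 dopamine receptor cell line scored for blocking the D1 response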
Summary of the method: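 Hit validation in cells stably expressing the D1 dopamine receptor, run in HTRF format. Compounds were tested for their ability to inhibit the D1-mediated response.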

[20] = target: Transient receptor potential cation channel subfamily V member 1 (Homo sapiens) (UniProt Q8NER1); assay: HTS Assay for Compounds that Act as Enhancers of the Vanilloid Receptor 1 (AID 488979); conditions: TRPV1-expressing cells, enhancer of channel activity; series mostly up to 41.7 µM
Summary of the method: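 Calcium influx kinetics via Fluo-8 (480/520 nm) in TRPV1-expressing cells, 2000/well cultured overnight at 35.5C. Compound-alone read 3 min (agonist phase), followed by EC20 capsaicin challenge for 2 min (enhancer phase).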

Chain of Transient receptor potential cation channel subfamily V member 1 (Homo sapiens) (Q8NER1 whole entry, looked up): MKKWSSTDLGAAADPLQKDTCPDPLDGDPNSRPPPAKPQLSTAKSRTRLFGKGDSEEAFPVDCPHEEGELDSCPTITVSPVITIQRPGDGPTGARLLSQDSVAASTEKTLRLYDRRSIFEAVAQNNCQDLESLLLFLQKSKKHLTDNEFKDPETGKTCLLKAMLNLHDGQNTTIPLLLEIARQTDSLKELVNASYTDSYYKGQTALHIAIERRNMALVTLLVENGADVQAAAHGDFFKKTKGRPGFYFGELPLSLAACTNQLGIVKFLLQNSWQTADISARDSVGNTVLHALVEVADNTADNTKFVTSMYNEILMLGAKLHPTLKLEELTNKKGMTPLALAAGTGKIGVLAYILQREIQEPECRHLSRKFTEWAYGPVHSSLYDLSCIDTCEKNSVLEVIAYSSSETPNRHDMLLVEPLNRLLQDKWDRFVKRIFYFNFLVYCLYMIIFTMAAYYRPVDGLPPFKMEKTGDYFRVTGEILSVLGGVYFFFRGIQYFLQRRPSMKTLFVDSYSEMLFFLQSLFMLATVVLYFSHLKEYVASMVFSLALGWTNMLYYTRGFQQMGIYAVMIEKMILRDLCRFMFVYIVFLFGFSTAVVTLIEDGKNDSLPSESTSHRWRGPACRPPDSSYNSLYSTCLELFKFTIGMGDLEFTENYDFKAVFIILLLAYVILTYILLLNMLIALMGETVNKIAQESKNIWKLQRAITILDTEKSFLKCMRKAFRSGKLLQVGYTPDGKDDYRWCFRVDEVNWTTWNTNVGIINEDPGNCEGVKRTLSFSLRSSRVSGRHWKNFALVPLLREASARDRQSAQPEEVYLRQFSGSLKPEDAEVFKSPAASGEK
Chain of Glucagon-like peptide 1 receptor (Homo sapiens) (P43220 whole entry, looked up): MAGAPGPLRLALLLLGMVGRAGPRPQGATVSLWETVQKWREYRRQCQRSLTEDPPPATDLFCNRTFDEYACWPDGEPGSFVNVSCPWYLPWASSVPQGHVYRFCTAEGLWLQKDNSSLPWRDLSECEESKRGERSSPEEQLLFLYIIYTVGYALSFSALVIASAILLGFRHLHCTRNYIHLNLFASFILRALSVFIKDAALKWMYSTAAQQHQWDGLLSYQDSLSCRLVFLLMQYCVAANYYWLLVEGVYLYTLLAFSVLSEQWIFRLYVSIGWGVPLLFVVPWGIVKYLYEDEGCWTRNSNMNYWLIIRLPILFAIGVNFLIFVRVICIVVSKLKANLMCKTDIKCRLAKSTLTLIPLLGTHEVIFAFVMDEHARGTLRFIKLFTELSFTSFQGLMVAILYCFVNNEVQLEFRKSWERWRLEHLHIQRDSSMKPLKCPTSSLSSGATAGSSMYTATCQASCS
Chain of Lysosomal acid glucosylceramidase (Homo sapiens) (P04062 whole entry, looked up): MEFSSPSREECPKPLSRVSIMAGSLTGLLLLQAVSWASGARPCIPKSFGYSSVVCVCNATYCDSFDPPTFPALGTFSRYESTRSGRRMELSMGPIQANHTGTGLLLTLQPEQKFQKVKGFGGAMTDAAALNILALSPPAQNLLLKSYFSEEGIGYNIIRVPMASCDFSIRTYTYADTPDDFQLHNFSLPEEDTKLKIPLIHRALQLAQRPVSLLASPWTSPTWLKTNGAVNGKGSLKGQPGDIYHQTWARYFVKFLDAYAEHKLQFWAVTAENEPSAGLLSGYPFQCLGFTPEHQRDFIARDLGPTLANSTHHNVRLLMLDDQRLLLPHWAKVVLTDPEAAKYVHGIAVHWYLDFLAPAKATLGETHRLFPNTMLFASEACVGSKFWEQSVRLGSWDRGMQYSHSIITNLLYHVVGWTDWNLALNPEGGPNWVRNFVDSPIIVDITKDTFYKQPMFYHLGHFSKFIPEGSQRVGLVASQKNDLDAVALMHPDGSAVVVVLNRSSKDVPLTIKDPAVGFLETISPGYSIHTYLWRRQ
Chain of Nuclear receptor subfamily 1 group I member 2 (Homo sapiens) (O75469 whole entry, looked up): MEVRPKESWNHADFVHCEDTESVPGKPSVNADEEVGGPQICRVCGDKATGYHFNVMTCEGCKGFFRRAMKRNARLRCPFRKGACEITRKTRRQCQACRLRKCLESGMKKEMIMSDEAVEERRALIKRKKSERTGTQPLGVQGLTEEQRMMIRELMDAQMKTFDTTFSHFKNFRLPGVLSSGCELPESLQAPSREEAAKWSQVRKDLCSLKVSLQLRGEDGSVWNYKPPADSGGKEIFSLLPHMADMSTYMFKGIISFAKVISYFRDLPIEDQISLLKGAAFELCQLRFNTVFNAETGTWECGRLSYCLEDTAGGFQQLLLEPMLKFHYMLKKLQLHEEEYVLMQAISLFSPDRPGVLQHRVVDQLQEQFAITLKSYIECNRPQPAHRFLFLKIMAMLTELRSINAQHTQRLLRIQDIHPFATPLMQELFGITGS
Chain of Nuclear receptor subfamily 1 group I member 3 (Homo sapiens) (Q14994 whole entry, looked up): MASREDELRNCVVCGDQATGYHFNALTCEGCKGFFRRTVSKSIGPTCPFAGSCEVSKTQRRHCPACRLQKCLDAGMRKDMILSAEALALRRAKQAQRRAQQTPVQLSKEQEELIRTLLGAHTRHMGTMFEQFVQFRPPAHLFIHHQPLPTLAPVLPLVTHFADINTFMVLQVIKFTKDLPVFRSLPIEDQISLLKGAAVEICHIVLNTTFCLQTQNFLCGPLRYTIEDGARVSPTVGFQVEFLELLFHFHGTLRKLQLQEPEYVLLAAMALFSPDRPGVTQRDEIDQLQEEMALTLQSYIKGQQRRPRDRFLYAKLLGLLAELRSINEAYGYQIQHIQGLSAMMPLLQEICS
Chain of Cytochrome P450 2C19 (Homo sapiens) (P33261 whole entry, looked up): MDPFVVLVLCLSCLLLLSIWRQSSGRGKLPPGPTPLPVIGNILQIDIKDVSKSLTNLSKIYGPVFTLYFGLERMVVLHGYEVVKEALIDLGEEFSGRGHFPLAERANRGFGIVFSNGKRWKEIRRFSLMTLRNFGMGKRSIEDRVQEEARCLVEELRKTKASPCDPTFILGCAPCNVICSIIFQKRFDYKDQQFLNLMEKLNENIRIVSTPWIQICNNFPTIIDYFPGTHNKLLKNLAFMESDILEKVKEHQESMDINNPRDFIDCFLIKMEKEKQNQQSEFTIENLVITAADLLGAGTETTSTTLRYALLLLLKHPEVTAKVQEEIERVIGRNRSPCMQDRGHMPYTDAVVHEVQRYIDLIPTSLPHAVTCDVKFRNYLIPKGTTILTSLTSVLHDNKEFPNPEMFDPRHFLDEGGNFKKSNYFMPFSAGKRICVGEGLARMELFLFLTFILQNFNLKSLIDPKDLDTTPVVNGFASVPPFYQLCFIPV
Chain of Cytochrome P450 2D6 (Homo sapiens) (P10635 whole entry, looked up): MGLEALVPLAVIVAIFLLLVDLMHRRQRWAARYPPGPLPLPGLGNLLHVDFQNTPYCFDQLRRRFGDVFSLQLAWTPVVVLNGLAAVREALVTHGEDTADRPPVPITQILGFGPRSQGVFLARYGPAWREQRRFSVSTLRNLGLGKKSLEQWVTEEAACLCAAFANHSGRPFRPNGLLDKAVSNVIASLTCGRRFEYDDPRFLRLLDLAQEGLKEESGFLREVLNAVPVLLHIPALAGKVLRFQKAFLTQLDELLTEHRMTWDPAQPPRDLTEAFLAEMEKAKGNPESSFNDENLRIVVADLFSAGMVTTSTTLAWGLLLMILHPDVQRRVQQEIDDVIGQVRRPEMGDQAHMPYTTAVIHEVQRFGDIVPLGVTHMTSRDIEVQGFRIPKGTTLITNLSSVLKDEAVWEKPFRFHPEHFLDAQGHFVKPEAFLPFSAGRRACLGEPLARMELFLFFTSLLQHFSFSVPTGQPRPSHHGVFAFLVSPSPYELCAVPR
Chain of Tyrosine-protein kinase Yes (Homo sapiens) (P07947 whole entry, looked up): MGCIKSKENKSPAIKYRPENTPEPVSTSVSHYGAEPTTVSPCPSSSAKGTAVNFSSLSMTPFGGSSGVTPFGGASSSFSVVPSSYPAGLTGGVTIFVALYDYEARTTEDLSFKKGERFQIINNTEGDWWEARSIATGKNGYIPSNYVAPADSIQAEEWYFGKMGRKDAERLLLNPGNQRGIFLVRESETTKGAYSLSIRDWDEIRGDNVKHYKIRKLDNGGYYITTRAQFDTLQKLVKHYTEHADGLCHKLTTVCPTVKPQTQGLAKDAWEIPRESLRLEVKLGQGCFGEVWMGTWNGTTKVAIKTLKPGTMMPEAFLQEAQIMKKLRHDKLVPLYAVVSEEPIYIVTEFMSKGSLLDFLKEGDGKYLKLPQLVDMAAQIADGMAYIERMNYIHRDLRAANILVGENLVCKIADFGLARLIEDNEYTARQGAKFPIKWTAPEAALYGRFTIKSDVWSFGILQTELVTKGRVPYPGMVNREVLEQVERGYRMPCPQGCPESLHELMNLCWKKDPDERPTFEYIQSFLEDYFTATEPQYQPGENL
Chain of Calcium and integrin-binding protein 1 (Homo sapiens) (Q99828 whole entry, looked up): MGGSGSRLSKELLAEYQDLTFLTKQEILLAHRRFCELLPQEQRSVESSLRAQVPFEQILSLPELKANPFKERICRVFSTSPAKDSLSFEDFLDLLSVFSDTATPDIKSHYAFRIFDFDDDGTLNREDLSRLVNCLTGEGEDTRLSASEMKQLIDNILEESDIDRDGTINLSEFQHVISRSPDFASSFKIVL
Chain of Cytochrome P450 2C9 (Homo sapiens) (P11712 whole entry, looked up): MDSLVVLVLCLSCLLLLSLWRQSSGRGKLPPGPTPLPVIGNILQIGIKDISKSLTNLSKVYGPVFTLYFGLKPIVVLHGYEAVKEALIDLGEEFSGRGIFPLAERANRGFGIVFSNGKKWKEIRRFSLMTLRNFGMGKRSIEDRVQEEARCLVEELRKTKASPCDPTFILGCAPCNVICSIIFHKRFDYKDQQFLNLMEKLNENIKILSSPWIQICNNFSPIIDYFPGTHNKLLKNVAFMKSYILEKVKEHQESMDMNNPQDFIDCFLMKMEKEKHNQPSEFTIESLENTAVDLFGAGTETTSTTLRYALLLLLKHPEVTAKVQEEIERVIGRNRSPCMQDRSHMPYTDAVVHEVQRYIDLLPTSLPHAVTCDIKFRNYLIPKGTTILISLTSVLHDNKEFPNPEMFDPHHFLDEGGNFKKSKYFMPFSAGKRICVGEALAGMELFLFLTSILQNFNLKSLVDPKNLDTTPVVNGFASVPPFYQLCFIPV

**Q.** For `CN(C)[C@@H]1C(=O)C(C(N)=O)=C(O)[C@]2(O)C(=O)C3=C(O)c4c(O)cccc4[C@@](C)(O)[C@@H]3C[C@@H]12`, which Potency [1] is on record?
**A.** Its Potency is “inactive”.

**Q.** With `CCCCCCC(C)(C)c1cc(O)c2c(c1)OC(C)(C)C1CC=C(CO)C[C@H]21` (some centres not stated) as the compound, how does the Potency [2] read?
**A.** The Potency was 10 µM (active).

**Q.** For `N#CC(O[C@@H]1O[C@H](CO[C@@H]2O[C@H](CO)[C@@H](O)[C@H](O)[C@H]2O)[C@@H](O)[C@H](O)[C@H]1O)c1ccccc1` (some centres not stated), which Potency [3] is on record?
**A.** Its Potency is “inactive”.

**Q.** And the Potency [4]?
**A.** The Potency was “inactive”.

**Q.** And the Potency [5]?
**A.** Its Potency is “inactive”.

**Q.** What about the outcome [6] of the same compound?
**A.** The outcome was “inactive”.

**Q.** What about the Potency [7] of the same compound?
**A.** Its Potency is “inactive”.

**Q.** With `CC(C)(O)/C=C\C(=O)[C@](C)(O)[C@H]1[C@H](O)C[C@]2(C)[C@@H]3CC=C4[C@@H](C=C(O)C(=O)C4(C)C)[C@]3(C)C(=O)C[C@@]12C` as the compound, how does the Potency [8] read?
**A.** Its Potency is > 11.4 µM (inactive).

**Q.** With `COC(=O)[C@]12CCC(C)(C)C[C@H]1[C@H]1C(=O)C=C3[C@@]4(C)C=C(C#N)C(=O)C(C)(C)[C@@H]4CC[C@@]3(C)[C@]1(C)CC2` as the compound, how does the viability (% of control) [9] read?
**A.** The viability (% of control) was 0.135%.

**Q.** What about the viability, percent of control [10] of the same compound?
**A.** Its viability, percent of control is 1.52%.

**Q.** And the Potency [11]?
**A.** Its Potency is 0.662 µM (active).

**Q.** And the outcome [12]?
**A.** Its outcome is “inactive”.

**Q.** And the Potency [13]?
**A.** The Potency was 10 µM (active).

**Q.** Which outcome [14] does the source give for `C[C@H]1C2Cc3ccc(O)cc3[C@]1(C)CCN2CC1CC1` here?
**A.** The outcome was “inactive”.

**Q.** What about the outcome [15] of the same compound?
**A.** Its outcome is “inactive”.

**Q.** And the outcome [16]?
**A.** Its outcome is “inactive”.

**Q.** And the outcome [17]?
**A.** Its outcome is “inactive”.

**Q.** What about the outcome [18] of the same compound?
**A.** The outcome was “inactive”.

**Q.** What about the outcome [19] of the same compound?
**A.** The outcome was “inactive”.

**Q.** For `N#CC(=Cc1ccc(O)c(O)c1)C(N)=S`, which outcome [20] is on record?
**A.** Its outcome is “inactive”.

**Q.** With `CC12CCC3C(CCC4=C(O)C(=O)CCC43C)C1CCC2=O` (configuration not stated) as the compound, how does the outcome [14] read?
**A.** Its outcome is “inactive”.

**Q.** And the outcome [15]?
**A.** The outcome was “inactive”.

**Q.** And the outcome [16]?
**A.** Its outcome is “inactive”.

**Q.** What about the outcome [17] of the same compound?
**A.** Its outcome is “inactive”.

**Q.** And the outcome [18]?
**A.** Its outcome is “inactive”.

**Q.** What about the outcome [19] of the same compound?
**A.** The outcome was “inactive”.

**Q.** Which outcome [20] does the source give for `C[C@]12CC[C@H]3[C@@H](CCC4C[C@H](O)CC[C@@]43C)[C@@H]1CC[C@@H]2O` (some centres not stated) here?
**A.** Its outcome is “inactive”.
